Activity calls are given as the source filed them. Unless noted, the rule behind the calls is not given here.
Tests used:
[1] = system: Wnt5a (protein binding on small-molecule microarray); test: small molecules binding Wnt5a protein – biophysical, small-molecule microarray, 635/667 nm fluorescence, primary screen (AID 1142); details: 635 nm fluorescence, higher = more signal;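 note: fluorescence read at 667 nm with signal to noise per printed feature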
[2] = ATP-based viability of Huh7 replicon cells – cell-based, CellTiter-Glo luminescence, basal, 48 h, cytotoxicity control for HCV replication inhibitor project, primary screen (AID 1143); details: higher = more signal, called active from +8 up or from −8 down;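 note: Huh7 hepatoma cells carrying a hepatitis C replication reporter with no stimulus; test concentration not given here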
[3] = Pseudomonas biofilm growth suppression – PAO1 strain, BacTiter-Glo luminescence, LB-PBS, primary screen (AID 1144); details: P. aeruginosa PAO1 biofilm, 12 h, higher = more signal
[4] = basal CRE-LacZ reporter activity in PC12 – cell-based, unstimulated, primary screen (AID 1145); details: no forskolin, luminescence, 4.5 h, higher = more signal, called active from +8 up or from −8 down
[5] = forskolin-driven CRE-LacZ activity in PC12 – cell-based, CRE-LacZ reporter, forskolin-stimulated, primary screen (AID 1146); details: luminescence, 4.5 h, higher = more signal, called active from +8 up or from −8 down;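 note: PC12 cells with 6xCRE LacZ reporter stimulated by forskolin 10 µM; beta-galactosidase reporter signal reflecting CREB driven transcription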
[6] = molecular target: Streptavidin (Streptomyces avidinii) (UniProt P22629); test: compounds binding control protein streptavidin – biophysical, small-molecule microarray, 635/667 nm fluorescence, artefact control for SMM compound annotation, primary screen (AID 1147); details: higher = more signal;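 note: signal reflects streptavidin binding to arrayed compounds as a control protein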
[7] = probe aInhba binding on compound microarray – biochemical, small-molecule microarray, 635/667 nm fluorescence, primary screen (AID 1148); details: higher = more signal;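 note: score merges 667nm spot fluorescence with signal-to-noise for antibody binding to printed compounds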
[8] = molecular target: Torsin-1A (Homo sapiens) (UniProt O14656); test: TOR1A wild-type binding on microarray – cell lysate, small-molecule microarray, lysate, 635/667 nm, primary screen (AID 1149); details: COS7 hTOR1A-WT lysate, 635 nm fluorescence, higher = more signal
[9] = molecular target: Torsin-1A (Homo sapiens) (UniProt O14656); test: torsin A mutant lysate binding on microarrays – cell lysate, small-molecule microarray, COS7 lysate, 635/667 nm fluorescence, primary screen (AID 1150); details: COS7 hTOR1A mutant lysate, 635 nm fluorescence, higher = more signal;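 note: score pools 667 nm emission and signal to noise measuring lysate protein binding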
[10] = system: Sonic hedgehog protein (Shh); test: Sonic hedgehog microarray binding compounds – biochemical, small-molecule microarray, 635/667 nm fluorescence, primary screen (AID 1151); details: 635 nm fluorescence, higher = more signal;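 note: Shh protein binding to compounds spotted on small-molecule microarray slides; score combines spot fluorescence intensity with signal-to-noise across triplicate slides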

Torsin-1A (Homo sapiens), sequence (O14656 whole entry, looked up): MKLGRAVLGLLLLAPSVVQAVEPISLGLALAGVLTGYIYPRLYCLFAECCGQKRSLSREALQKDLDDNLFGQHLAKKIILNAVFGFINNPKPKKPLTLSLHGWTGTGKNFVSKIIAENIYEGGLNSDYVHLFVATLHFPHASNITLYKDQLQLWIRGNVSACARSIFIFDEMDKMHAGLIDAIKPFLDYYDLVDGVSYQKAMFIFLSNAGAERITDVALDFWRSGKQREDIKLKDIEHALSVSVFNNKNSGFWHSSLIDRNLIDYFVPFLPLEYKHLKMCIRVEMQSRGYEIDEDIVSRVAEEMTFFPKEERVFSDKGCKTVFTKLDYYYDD
Streptavidin (Streptomyces avidinii), sequence (P22629 whole entry, looked up): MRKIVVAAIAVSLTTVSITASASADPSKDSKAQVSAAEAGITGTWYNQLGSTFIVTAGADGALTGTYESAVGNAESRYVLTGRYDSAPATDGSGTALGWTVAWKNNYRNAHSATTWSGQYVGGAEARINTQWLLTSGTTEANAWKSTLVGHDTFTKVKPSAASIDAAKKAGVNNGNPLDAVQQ

Row | SMILES | composite z-score [1] | z-score [2] | z-score [3] | z-score [4] | z-score [5] | composite z-score [6] | composite z-score [7] | composite z-score [8] | composite z-score [9] | composite z-score [10]
1 | COC(=O)C(CC#Cc1ccc2c(c1)[C@]1(C(=O)N2)[C@H](C(=O)N2CCN(c3ncccn3)CC2)[C@H]2C(=O)O[C@H](c3ccccc3)[C@H](c3ccccc3)N2[C@@H]1c1ccc(O)cc1)C(=O)OC | 0.923 | -3.7 (inactive) | -0.58 (inactive) | -0.0515 (inactive) | 0.0989 (inactive) | 2.27 | 1.39 | 0.662 | 1.12 | 1.04
2 | COc1ccc(C(=O)Nc2ccc(CN3C(=O)[C@@]4(O[C@@H](CC(=O)N(CCO)Cc5ccccc5)[C@H]([Si](C)(C)c5ccc(OC)cc5)[C@H]4C)c4ccccc43)cc2)cc1 | 0.353 | -5.7 (inactive) | -0.376 (inactive) | -0.533 (inactive) | -0.0361 (inactive) | 0.675 | -0.179 | 0.438 | -0.0394 | 1.59
3 | C=C(CCCC)/C(=C/C[C@@H](OC(C)=O)c1cccc(OCCO)c1)c1cc(C(=O)OC)ccc1OC | -0.257 | -0.917 (inactive) | 0.198 (inactive) | 4.5 (inactive) | 1.48 (inactive) | -0.697 | -0.0645 | 0.146 | -0.558 | 1.48
4 | COCCOC(=O)N1C(=O)[C@@]2(c3ccccc31)[C@H](C(=O)Nc1nc3ccccc3s1)[C@H]1C(=O)O[C@H](c3ccccc3)[C@H](c3ccccc3)N1[C@@H]2c1ccccc1OCCO | 0.0847 | -3.65 (inactive) | -0.457 (inactive) | -0.207 (inactive) | -0.144 (inactive) | 1.39 | 0.379 | 0.282 | 0.781 | 0.733
5 | CN(C)CCCCCCNC(=O)[C@@H]1C[C@@H]2C(=O)N[C@@H](CCCC[N+](C)(C)C)C(=O)N2[C@@H]1c1cccc(OCCO)c1 | 0.144 | -0.966 (inactive) | -0.217 (inactive) | -0.805 (inactive) | -0.416 (inactive) | -0.3 | 0.0569 | 0.327 | -0.284 | -0.371
6 | O=C1c2ccccc2[C@@]2(Cc3ccccc3N(CC(F)(F)F)C2=O)[C@H](c2ccc(CO)cc2)N1Cc1ccccc1 | 0.104 | -4.1 (inactive) | -0.692 (inactive) | -0.258 (inactive) | -0.616 (inactive) | 0.0298 | -0.149 | -0.118 | -0.175 | 1.82
7 | CC(CO)N1C(=O)[C@@H]2[C@H]3C(=O)OCC=C[C@H]3OC23C=CCN(c2ccc4ccccc4c2)C(=O)[C@@H]13 (stereo not given in full) | -1.02 | 0.417 (inactive) | 1.19 (inactive) | 0.862 (inactive) | -0.702 (inactive) | -1.06 | -0.128 | -2.15 | -1.05 | -1.19
8 | COCCOC(=O)N1C(=O)[C@@]2(c3cc(C#CC4=CCCCC4)ccc31)[C@H](C(=O)N1CCCCCCC1)[C@H]1C(=O)O[C@H](c3ccccc3)[C@H](c3ccccc3)N1[C@@H]2c1ccccc1OCCO | 0.393 | -5.21 (inactive) | -1.33 (inactive) | -1.7 (inactive) | -1.11 (inactive) | 1.04 | 0.806 | 0.801 | 0.824 | 1.62
9 | COCCOC(=O)N1C(=O)[C@@]2(c3cc(C#CCNC(N)=O)ccc31)[C@H](c1ccc(O)cc1)N1[C@H](c3ccccc3)[C@H](c3ccccc3)OC(=O)[C@H]1[C@@H]2C(=O)N1CCc2cc(OC)c(OC)cc2C1 | 0.0981 | -0.483 (inactive) | 0.389 (inactive) | -0.0515 (inactive) | -0.379 (inactive) | 0.468 | -0.0448 | -0.0669 | 0.148 | 0.97
10 | O=C1O[C@H](c2ccccc2)[C@H](c2ccccc2)N2[C@H]1[C@@H](C(=O)N1CCCCCCC1)[C@]1(C(=O)Nc3ccc(C#CCCO)cc31)[C@H]2c1ccc(O)cc1 | 2.43 | -1.76 (inactive) | -0.575 (inactive) | -0.438 (inactive) | -1.23 (inactive) | 3.86 | 1.84 | 3.62 | 3.34 | 2.36
11 | Cc1ccc(S(=O)(=O)N2[C@@H](c3ccccc3)C(C(=O)O)=C[C@H]2C(C)(C)C)cc1 | 0.211 | -1.23 (inactive) | 0.137 (inactive) | 0.238 (inactive) | 0.926 (inactive) | 1.52 | 0.209 | 0.391 | 0.985 | 0.719
12 | C=CCOC(=O)[C@H]1[C@@H]2C(=O)O[C@@H](c3ccccc3)[C@@H](c3ccccc3)N2[C@@H](c2ccc(OCCOC(=O)[C@@H]3C[C@@H]4C(=O)N[C@@H](Cc5ccccc5)C(=O)N4[C@@H]3c3ccc(O)cc3)cc2)[C@]12C(=O)Nc1ccc(I)cc12 | 0.305 | -0.268 (inactive) | 0.0872 (inactive) | 0.81 (inactive) | 0.695 (inactive) | 0.387 | 0.124 | -0.305 | 0.237 | 1.93
13 | COCCOC(=O)N1C(=O)[C@@]2(c3cc(C#CCNC(N)=O)ccc31)[C@H](c1ccccc1OCCO)N1[C@H](c3ccccc3)[C@H](c3ccccc3)OC(=O)[C@H]1[C@@H]2C(=O)N1CCCCCCC1 | 0.112 | -0.923 (inactive) | 0.342 (inactive) | 0.2 (inactive) | 1.97 (inactive) | 0.777 | 0.168 | 0.419 | 0.367 | 0.83
14 | Cc1ccc(N2C(=O)c3ccccc3[C@@H](C(=O)NCCN3CCOCC3)[C@@H]2c2ccc(CO)cc2)nc1 | -0.275 | 0.209 (inactive) | -0.479 (inactive) | 0.145 (inactive) | -0.479 (inactive) | -1.42 | 0.0051 | -2.75 | -1.65 | 0.179
15 | COc1ccc([Si](C)(C)[C@H]2[C@H](CC(=O)N3CCC[C@H]3CO)O[C@@]3(C(=O)N(C)c4ccccc43)[C@@H]2C)cc1 | -0.0653 | 0.191 (inactive) | -0.0357 (inactive) | 1.2 (inactive) | 1.33 (inactive) | -0.28 | 0.152 | 1.52 | 0.732 | 1.54
16 | COc1ccc([Si](C)(C)[C@H]2[C@H](CC(=O)N3CCC[C@H]3CO)O[C@@]3(C(=O)N(C)c4c(Br)cc(C)cc43)[C@@H]2C)cc1 | 1.55 | -1.11 (inactive) | -0.518 (inactive) | 0.758 (inactive) | 1.09 (inactive) | 3.28 | 0.462 | 2.05 | 1.5 | 1.6
17 | O=C(c1ccccc1)N1Cc2ccccc2C[C@@]2(N=C(c3ccc(OCCCO)cc3)O[C@H]2c2ccccc2)C1=O | 1.27 | -4.73 (inactive) | -0.191 (inactive) | 0.904 (inactive) | -1.12 (inactive) | 0.491 | 0.0658 | 0.881 | 1.06 | 2.19
18 | COC(=O)[C@@]1(Cc2ccc(F)cc2)[C@H]2c3cc(C(=O)N4CCCC4)n(CCSCCO)c3C[C@H]2CN1C(=O)c1ccccc1 | 0.0841 | -1.11 (inactive) | -0.375 (inactive) | 0.397 (inactive) | 1.13 (inactive) | -0.383 | -0.0477 | -0.319 | 0.301 | -0.697
19 | O=C1C[C@@](C(=O)NCC(F)(F)F)(c2ccc([N+](=O)[O-])cc2)[C@@H](c2ccc(CO)cc2I)N1CC12CC3CC(CC(C3)C1)C2 | 0.437 | -5.73 (inactive) | -1.44 (inactive) | 0.558 (inactive) | -1.01 (inactive) | 0.229 | 0.0167 | -0.286 | -0.251 | 1.53
20 | COC(=O)[C@@]1(Cc2ccccc2)[C@H]2c3cc(C(=O)N(C)C)n(Cc4nc5ccccc5[nH]4)c3C[C@H]2CN1C(=O)c1ccccc1 | 0.118 | -2.07 (inactive) | -0.142 (inactive) | 0.959 (inactive) | -0.0536 (inactive) | 1.26 | 0.337 | 0.626 | 0.853 | -0.441
21 | CC1CC/C=C\[C@H]2OC34C=CCN(C(C)C)C(=O)[C@H]3N(C(C)CO)C(=O)[C@@H]4C2C(=O)O1 (stereo not given in full) | -0.293 | 0.143 (inactive) | -0.657 (inactive) | -1.04 (inactive) | -0.627 (inactive) | -0.447 | 1.09 | 0.0269 | -0.381 | 1.09
22 | COCCOC(=O)N1C(=O)[C@@]2(c3cc(C#CCC(C(=O)OC)C(=O)OC)ccc31)[C@H](C(N)=O)[C@H]1C(=O)O[C@H](c3ccccc3)[C@H](c3ccccc3)N1[C@@H]2c1ccccc1OCCO | -0.0211 | -6.46 (inactive) | -2.59 (inactive) | -1.84 (inactive) | -2.42 (inactive) | 1.09 | -0.0259 | 0.0139 | 0.212 | 1.9
23 | O=C1NC(=O)C2C1C=CC(C(O)C1CCCCC1)N2Nc1ccccn1 (stereo not given) | 0.0408 | 1.06 (inactive) | -1.42 (inactive) | 0.433 (inactive) | 1.29 (inactive) | -0.15 | -0.0762 | 0.254 | 0.852 | 0.278
24 | COCCCNC(=O)[C@@]1(Cc2ccccc2I)c2ccccc2C(=O)N(C2CCCCC2)[C@H]1c1ccc(CO)cc1 | 0.665 | -4.51 (inactive) | -1.54 (inactive) | 0.468 (inactive) | -0.175 (inactive) | -0.0972 | 0.115 | -0.0751 | 0.646 | 1.04

Reference: PubChem BioAssay
